In all, about 4,100 sequences were measured (“arbitrary fluorescence units”: median about 780, highest 2% from about 22,000 on). Many of the other results were omitted from the sample, so the highest values are more common in it than they were.
These sequences were tested against T1, ETS1 (UniProt P14921) (assay: ETS1 binding intensity (PBM fluorescence), ETS1 alone (arbitrary fluorescence units); higher = stronger binding). Settings: ETS1 concentration 1 nM; RUNX1 concentration 0 nM.
T1 sequence: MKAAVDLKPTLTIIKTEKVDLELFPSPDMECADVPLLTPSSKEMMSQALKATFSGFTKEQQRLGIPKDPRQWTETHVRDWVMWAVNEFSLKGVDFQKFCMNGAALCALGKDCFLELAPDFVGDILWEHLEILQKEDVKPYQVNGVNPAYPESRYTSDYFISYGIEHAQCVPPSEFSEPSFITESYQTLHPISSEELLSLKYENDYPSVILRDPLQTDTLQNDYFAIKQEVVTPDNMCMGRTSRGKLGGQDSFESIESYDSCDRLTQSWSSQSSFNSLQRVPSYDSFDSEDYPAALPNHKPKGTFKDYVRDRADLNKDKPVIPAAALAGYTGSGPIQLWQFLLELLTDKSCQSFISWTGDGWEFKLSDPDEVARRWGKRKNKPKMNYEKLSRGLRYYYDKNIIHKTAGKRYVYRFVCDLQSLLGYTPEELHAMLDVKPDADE
Procedure: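 gcPBM on 36-bp genomic-derived probes (partner site mutated) containing one ETS1 site and no RUNX1 site. Recombinant human ETS1 (1 nM) was incubated alone or with RUNX1 (25 nM) and detected by anti-ETS1 antibody fluorescence. Values are medians over 4 replicate spots (not normalised). The probes sit in constant array flanks that are not printed.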

Sequence | ETS1 binding intensity
ACTTTGTCAGTGTAGTTTTCACATCCTGTCCTAGCT | 2870
TGCGCCGGAAGTGCATGAGCTGCCGATGAGGTGCTT | 8970
TTCAGGCGGCAAAGAACAGACCTGCAGGAGGAAATA | 404
GTGACGTGGCTGTAGGTCTCATTTCCTGCACGGCCT | 2060
CCCAGAGCTTCCGATTGGCTCTTCTGAGGTGGCGGG | 1750
GGTCGCTCTGGTGACGGGGGAGGAAATTCTGTCCGT | 512
CTCCCCCAGCACATCCTCTGCCACTGCTGCCTTTCC | 1720
TGCTCCACTCGGAAGTGGTGCCGAAGCTCTTCGATG | 905
TCCCCACACTTCCGGCCCCGCGCGCACAGCCGCACC | 25400
CCCTCCGGCCCTCAGCCCTGCCCAAACGGAAGTGCT | 787
CCGCTTCCGGCCTTCGCCCGGCTTAGCCGCGTCGCA | 34700
GGTCTCTGCTTCCGGTCCTTGGGGTAGCACCTCTGT | 32000
TACCTACAGGAAATGAGACACACCTCAGGCCGATCC | 5550
AGCACTTCCGTTTGGGCAGGGCTGAGGGCCGGAGGG | 16800
TAGGGGCTGAGGGTCCGGGCGGAAGTGGGGCAGGCG | 2500
TTCTATCCTGCCTTGCATGTCTTTAATCACACTGAG | 1540
TGGAAGAGCCCCACGACATGTGCTTCCTGCGTGCTG | 596
CTCTTGGCGGACGTTCCACATTGCCACTGACTTTGT | 616
CTCCCACATCCGAAGCGGCGCAACTCACAACAGCCT | 1140
CCAACGAGCACTTCCGCTTCCCGAAGCTCCAGCGGC | 27700
TCCAGCGCCGCTGGGCCAACGAGAGCGCTTCCGGCC | 1740
GCAGATATCACAGACTCTCTCCTTTCCTGCTGAATA | 546
TCCCAGTTTATGGGAAGGGTTGAGGGAAGTGAGGGG | 531
TCTTGTTTCTTCCGTTACCGGAGCGCGGCCACGTGA | 2590
GCGAGAGGGAGGAAGTGACTCACCAACCCCAACAAA | 2690
CCATTCCTACGGCCTTCATTGCTGCATCCGGTGGAG | 2480
TACGCACACGCTTCGGGATCCTTCCGCTCCGGGTTA | 644

Sequence | ETS1 binding intensity
CCGGTCGGGGCTGCAGCCGCTTCCGGAGCCGCGGGC | 3060
TTTTTTCCGCCTGTAGGGTCACATTGGGGTTGATTG | 2790
AAATCAAAACCCCAATCAGATACCACTTCCTGCCCA | 2350
TTGCTCCCGGAAGCCCCGCCCGTCCGTGGCTCCTGA | 1350
TGGTGCCAAACATCCGCTAGCCAGAGAAAAACCGAC | 6500
ATGAGCTATTTCCTGCCTTGTTGTCAGAGCCAGACT | 23500
GACTGCGCCGGACGCGCCAGCCCTGCGCGATGACGT | 678
CGTGTGAGGGGGCGCAAGGCAGCGGCAGCTTCCGCC | 830
ACACCGTGCTTTTCGGTTCCCGGAAGTCCTTCAGGC | 1560
GGGACTGCAGTCCCGGGGAGCGCACCGGAAGTTCTC | 4610
CTCGGCCAGGAAGCACTGAGCCACTTCGGCATCGCA | 591
CTTCTACTTCCTGCCCCGCCCCCAGCTGTGCTCACA | 17900
GGCCGACGGGAAGTGTAGTCCGGCCTGCAGTCCGGG | 1970
TAAAATTTCGGGAGGGGACTTGGTCCTTCCTGTTGC | 735
CGCCGAACTTCCGGCAGTAAATTCCGTGGATTCCCG | 27100
ATTACATCCGGGCTCCGCGACACGCCCGAACCCCAA | 25300
AACATCCGGTTCCCGGTTCTGCCCCCTACCCCAGCT | 49100
CCCGGCGGCTACTTTCGGTCACTTTCGCCGGAACCT | 444
TCACAATCGCTCACAAAGACAGGAAGTAACTGTCAG | 3450
TTTCACTTCCGGCATGTTTTTCACCTACAGGGATAT | 35500
GGATCGGCCTGAGGTGTGTCTCATTTCCTGTAGGTA | 2130
CAGGGATTCCGGCTGAGTGCGGCCCCCTCAGCCTCC | 606
TGCTGCACCCCAGCCCCTTTCTCTTCCGGTTCTAGG | 1850
TTGTGGACGCGGATTTGGGGGCGGGTATCCGGGCCT | 564
CACTTCCTGCCCTCTTCCACTTTCAAAATCACATCA | 31900
CAGCATGAGGGTGCACACACCGCTTCCTTAGAGGTT | 757
GCTTGTCTTCCGGTTTCGTCGCCGCCGTAGGCGCAC | 16700

Sequence | ETS1 binding intensity
CCGCCGACACACTTCCGGCGGCCACCAGAGGGTATT | 21200
TGACAGACCCGGAAATAAGAGGAGACAACACACTTG | 4440
CGGCCGCCGTTTAGGGCGGCCCCGGAAGCGGGGCGC | 531
ACAACTTCCTGTGGGATTTTTGGTGTCTACGGCTCA | 37400
AGCTTCCGAGTCTGTTGTGGAGTGGGAACAGCGACT | 2510
GGAGGGGCTGGCCGGAAGTGAACCGAAGAGCACGCT | 16700
GCACGTGTTTCCTGGGGCTGCACCCCAGCACCACAC | 2380
TGGCTGTCACTTCCTGTCCCACTGTCGTTCCTGGGA | 20600
TGCCGCCTGCAGCACCCTCCCCATTTCCTGGCTGTA | 1190
TCCGTGAGGTGCAGCAGGTCGGTAGGCGGGAAATGG | 378
CAACAACCGGAAGTGGGGCGGGCCGTAGTACCCGCC | 35100
CCTGCCTTCCGTCTTCCAGGCAGAACGACAGAGAGG | 1710
GCCACCTTACGACAGCTGTACAGAGCTTCCTTTAGC | 390
TCAAGAAAACAGGAAACTCTCAAATCCAAGTTCTGA | 3280
TATTTCCTGTGCACAGAAGCAGCTGGGCCGAAGAGT | 34400
TCCCTCCTCCGCTCAGACCCACTTCCTGTCTGCTTC | 8330
GATGACTTCCTCAGTTCAGGGCTATGTACGGGGGAG | 4670
TGAGGTGCTAAAGCACCAAGCACTTCCTGCTGTTAG | 3380
GTCCAACAGCAGCCAGGCAAGCACATCCTGCCCCAC | 1980
CCAGAGGGCGGAAGTGGGAGCTGCGACGGCGCTCCC | 7030
TATATGCACAGGAAGTCCCTTACAACCTACTCTGTT | 3590
GCCACTTCCGGTCACTCCCCTCAGCGGCCTCGCGCT | 39600
GGGCCCACATCCGGCGCGCGCAACAGCAGCCTACTG | 25800
GGAGCGCGCTGGGGACGTTTAAAGGAAATTTACAAT | 363
TTATCTGTCGTTCTTTTATGGGGTGGGCTTCCTCTG | 503
AGCAACCTACTACCCGGCGCCTGATTCACTTCCCTC | 391

Source: the supplement of paper PMC10681739
